Compound activity from PubChem.
In the library only some 0.54% were active in any assay of this set; here they are far more common.
BCR signal inh: chronic active BCR signaling inhibition; ABC-DLBCL IkBa-CBG/CBR reporter, luminescence ratio, 4 h; Potency, µM (top dose mostly 46.1 µM), for inactives: at the highest dose activity change, negative = inhibition, usual class: inhibitors; hit rate 0.05% among 340,000; active = well fitted inhibition curve with a large enough effect in the signal ratio, with a control signal flat, not every such curve was filed as active; inconclusive = small, poorly fitted or top-dose-only effect, or effect the other way, or a change in a side signal; the % refers to the signal ratio;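 also: potency is read from the fitted curve at half-maximal effect; plate controls were basal doxycycline-induced cells for no effect and cells given 10 µM MG132 for full effect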
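TMD8 human ABC-DLBCL cells with doxycycline-inducible IκBα–green luciferase fusion and unfused red luciferase, in 0.5% FBS medium; compounds up to 46 uM, 4 h at 37C. Green/red luminescence ratio, filter-overlap corrected, fitted to concentration-response curves.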
uPA surface inh: cell surface uPA generation inhibition. AID 540303. cell surface uPA generation assay, qHTS. hit rate 0.31% among 330,000. Potency, µM (highest dose often 38.3 µM), for the others: at the highest dose activity change, negative = inhibition, most hits filed as inhibitors; active = well fitted inhibition curve with a large enough effect; inconclusive = small, poorly fitted or top-dose-only effect; inactive = no such curve, though single readings can be large or run the other way; tested in mouse RAW 264.7 cells; also: potency is read from the fitted curve at half-maximal effect; % is scaled to controls: 0 for no effect and ±100 for the full control effect; nearly all actives have a fitted effect of over 55% in size
Vif-A3G inh: Vif-A3G binding inhibition | Q9HC16 | HeLa A3G-eYFP + Vif (tagged APOBEC3G with the HIV-1 protein that degrades it), YFP fluorescence, overnight | Potency, µM (series often up to 46.1 µM), for the others: at the top dose activity, negative = active, actives largely listed as inhibitors | hit rate 0.076% among 410,000; also: potency is read from the fitted curve at half-maximal effect; % is scaled to controls: 0 for no effect and ±100 for the full control effect; nearly all actives have a fitted effect of over 60% in size
Target sequence (Q9HC16 whole entry, looked up): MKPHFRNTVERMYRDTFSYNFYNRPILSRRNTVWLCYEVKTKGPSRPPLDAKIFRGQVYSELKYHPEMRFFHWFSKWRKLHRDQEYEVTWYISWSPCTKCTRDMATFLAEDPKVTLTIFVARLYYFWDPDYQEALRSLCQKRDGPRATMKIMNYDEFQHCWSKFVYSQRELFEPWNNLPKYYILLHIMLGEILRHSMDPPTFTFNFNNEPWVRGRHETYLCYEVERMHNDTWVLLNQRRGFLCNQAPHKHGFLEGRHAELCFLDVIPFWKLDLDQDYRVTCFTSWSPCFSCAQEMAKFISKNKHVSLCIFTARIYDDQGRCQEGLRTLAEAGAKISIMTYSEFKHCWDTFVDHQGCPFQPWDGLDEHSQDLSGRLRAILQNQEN
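Read-out is eYFP fluorescence (Ex 488/Em 500-530) from Vif-expressing HeLa A3G-eYFP cells; more signal means A3G escaped Vif-mediated degradation. Cells plated overnight, compound pinned in, incubated overnight at 37 deg C.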
TCR activator: activators of T cell receptors; 330,000 tested, under 10 active; AID 504894; primary human leukocytes, anti-CD3, IL-2 HTRF, 48 h; Potency, µM (top dose mostly 9.22 µM), without a hit: top-dose activation of IL-2 secretion, actives largely listed as activators; also: % of control where 0% means no effect
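Human primary leukocytes + a-CD3 beads + cpd, 48 hr; IL-2 in supernatant by HTRF (ex 320nm / em 665nm). No co-stimulatory signal supplied.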
Vif-A3F inh: inhibitors of Vif-A3F interaction; HeLa A3F-eYFP + Vif (tagged APOBEC3F with the HIV-1 protein that degrades it), YFP fluorescence increase; Potency, µM (highest dose often 46.1 µM), inactives show at the highest dose activity, negative = active; hit rate 0.2% among 390,000; AID 602313; also: potency is read from the fitted curve at half-maximal effect; % of control where 0% means no effect; nearly all actives have a fitted effect of over 65% in size
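Fluorescence increase (Ex 488/Em 500-530) after overnight compound treatment at 37 deg C flags inhibition of Vif-driven A3F-eYFP loss in stable HeLa A3F-eYFP/Vif cells seeded overnight beforehand.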
MBNL1-CUG inh: blocks human MBNL1 binding to CUG repeat RNA; Potency, µM (doses to about 57.5 µM), inactives show top-dose activity change, negative = inhibition, actives largely listed as inhibitors; TR-FRET MBNL1-His/biotin-(CUG)12 binding, 665/545 ratio; Q9NR56; AID 2675; hit rate 0.036% among 280,000; active = well fitted inhibition curve with a large enough effect in the signal ratio, with a control signal flat, not every such curve was filed as active; inconclusive = small, poorly fitted or top-dose-only effect, or effect the other way, or a change in a side signal; inactive = no such curve, though single readings can be large or run the other way; the % refers to the signal ratio; also: potency is read from the fitted curve at half-maximal effect; % is scaled to controls: 0 for no effect and ±100 for the full control effect
Target sequence (Q9NR56 whole entry, looked up): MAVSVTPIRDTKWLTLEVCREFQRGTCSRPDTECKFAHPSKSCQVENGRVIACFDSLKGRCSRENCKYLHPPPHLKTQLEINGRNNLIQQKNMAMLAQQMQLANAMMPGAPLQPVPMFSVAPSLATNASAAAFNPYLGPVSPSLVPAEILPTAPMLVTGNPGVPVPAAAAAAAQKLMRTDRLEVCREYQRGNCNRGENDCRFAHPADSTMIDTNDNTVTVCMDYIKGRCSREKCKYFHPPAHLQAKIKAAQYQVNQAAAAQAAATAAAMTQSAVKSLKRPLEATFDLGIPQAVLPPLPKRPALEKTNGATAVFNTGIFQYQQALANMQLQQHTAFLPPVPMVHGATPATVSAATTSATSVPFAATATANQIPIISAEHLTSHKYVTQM
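TR-FRET readout: Ex 340 nm, 665/545 nm emission ratio, normalized to buffer-only (basal) and MBNL1-(CUG)12 controls. Complex of MBNL1-His with Biotin-(CUG)12, compounds 92 nM–58 uM, incubated 60 min at room temperature.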
An asterisk follows results filed as active; ? = inconclusive; . = no result shown; ! = a repeat was not active; [ ] = remark or other dose. Unless noted, calls follow the shape of the dose curve; as a rule, active = well fitted curve in the direction sought with a large enough effect; inconclusive = small, poorly fitted or top-dose-only effect, or another doubt; inactive = no such curve, though single readings can be large; an effect the other way counts as inactive or inconclusive.

SMILES | BCR signal inh | uPA surface inh | Vif-A3G inh | TCR activator | Vif-A3F inh | MBNL1-CUG inh
O=C(C[N+]1(CC(O)c2ccccc2)CCCCC1)c1ccccc1 (stereo not given) | . | . | 4% | . | . | .
O=C1CCC[C@@H]2CC(Nc3ccccc3)C[C@@H]3CCN1[C@H]23 (stereo not given in full) | . | . | 3% | . | . | .
O=C(/C=C/c1ccco1)N1CCc2ccccc21 | ? | -14% | ? | 4% | 11µM* | 11%
C[N+](C)(C)c1ccc(/C=C2\C=Cc3ccccc32)cc1 | . | . | 4% | . | . | .
CC[n+]1c(/C=C/Nc2ccccc2)oc2ccc(OC)cc21 | -13% | -3% | ? | -9% | 5.6µM* | 17%
COc1ccc(C(=O)C(CCCCC(CN(C)C)C(=O)c2ccc(OC)cc2)CN(C)C)cc1 (stereo not given) | ? | -13% | 3% | -2% | -3% | -1%
CCC(=NN=C(CC)c1ccccc1O)c1ccccc1O | . | 6% | -1% | -7% | 0% | .
C(#Cc1ccc2c(c1)COc1c3ccccc3nn1-2)c1ccccc1 | ? | -10% | -7% | 8% | -6% | .
Cc1ccc(-n2nc3c(=O)n(CC(=O)NCCCc4ccccc4)nc(C)c3c2C)cc1 | 7% | 0.5µM* | 4% | -3% | 0% | 1%
O=C(Nc1cc(=O)[nH]c(=O)[nH]1)c1cc(Cl)ccc1Cl | ? | 3.5µM* | ? | 4% | -12% | -5%
Cc1ccc(S(=O)(=O)N2C[C@@H]3CCCC[C@@H]3[C@@H](C)[C@H]2c2cn(Cc3ccccc3)c3ncccc23)cc1 | 0% | 10µM* | 0% | 1%[46.1 µM] | -1% | .
CNS(=O)(=O)c1cc2c3c(cccc3c1)C(=O)NC2=O | 2% | 7.1µM* | 1% | 3% | 1% | ?
CC(C)(C)C1CCc2c(sc3nc(-c4cc5ccccc5oc4=O)[nH]c(=O)c23)C1 (stereo not given) | . | . | 4% | . | 3% | .
Cc1ccc(S(=O)(=O)C(C#N)c2nc3ccccc3nc2N2CCCC2)cc1 (stereo not given) | ? | -8% | ? | 3% | 22µM* | ?
CC(=O)N1CCc2nc3sc(C(=O)c4ccc(F)cc4)c(N)c3c(C(F)(F)F)c2C1 | . | . | ? | . | 13µM* | .
CC(=O)N1c2ccccc2N(Cc2ccc(C)cc2C)C(=O)C1(C)C | ? | 7.1µM* | ? | -5% | -2% | -7%
N#C/C(=C\c1ccc(O)c(O)c1)C(=O)c1ccc(O)c(O)c1 | 0% | 4µM* | -2% | 15% | -3% | ?
Cc1cc(NC(=O)c2ccco2)cc(-c2nc3cc(Cl)ccc3o2)c1O | . | . | ? | . | 11µM* | .
O=C(CCC(=O)N1CCN(c2ccc(O)cc2)CC1)c1cccs1 | ? | 4µM* | 1% | 8% | -19% | 7%
O=C(c1ccccc1)C1C(=O)c2ccccc2C1=O | -2% | 2% | ? | 4% | 35µM* | ?
O=C(CCCC(=O)c1ccccc1)Nc1ccc(F)cc1 | 3% | 9% | 0% | 12% | -31% | -7%
COCCCNc1nc2ccccc2nc1NS(=O)(=O)c1ccccc1 | -5% | -5% | 1% | 2% | 22µM* | 4%
COc1ccc2c(/C=C/c3cc[n+](C)cc3)c[nH]c2c1 | 1% | -2% | ? | -9% | 13µM* | ?
Brc1ccc(-c2ccc(/C=N/Nc3nc4ccccc4[nH]3)o2)cc1 | ? | 10µM* | 0% | -3%[46.1 µM] | -13% | 13%
CN(C)c1ccc(/C=C/c2cc[n+](C)cc2)cc1 | ? | -10% | ? | 10% | ? | ?
SMILES | BCR signal inh | uPA surface inh | Vif-A3G inh | TCR activator | Vif-A3F inh | MBNL1-CUG inh
COc1cc2nc(Nc3ccc(C)c(Cl)c3)nc(N)c2cc1OC | ? | -2% | -8% | -4% | -6% | -7%
COc1ccc(-n2c(O)c(C=Nc3ccccc3)c3ccccc3c2=O)cc1 | 3% | -6% | -1% | -1% | -8% | -1%
CCOc1cc(NC(=O)CCl)c(OCC)cc1NC(=O)CCl | 14µM* | -15% | 1% | 3% | -14% | -1%
Cc1nn(Cc2ccccc2Cl)c(C)c1NC(=O)c1cc(C(C)C)on1 | . | . | -11% | . | -1% | .
O=C1c2cccc3c([N+](=O)[O-])ccc(c23)C(=O)N1c1ccc(Cl)cn1 | -2% | . | 8% | -2% | ? | ?
CCCCCCC[n+]1ccc(/C=C/c2c[nH]c3ccccc23)cc1 | . | . | 8% | . | . | .
COCCNC(=O)/C(C#N)=C/c1ccc(O)cc1 | -6% | -1% | 3% | -2% | -12% | ?
O=C1CCC[C@@H]2[C@@H](Cc3ccccc3)[C@@H](Nc3ccccc3)C[C@@H]3CCN1[C@@H]32 | . | . | -3% | . | . | .
Nc1c(Cl)cc(C2=NCCn3c2c2ccc([N+](=O)[O-])cc2[n+]3[O-])cc1Cl | -9% | 4µM* | ? | -9% | -14% | .
Nc1c(N(CCC2=CCCCC2)C(=O)c2ccc([N+](=O)[O-])o2)c(=O)[nH]c(=O)n1Cc1ccccc1 | ? | -3% | -16% | 2% | 22µM* | .
COc1cc(C=O)cc(OC)c1[N+](=O)[O-] | . | . | -6% | . | . | .
Cc1ccccc1N=C1Nc2ccc(Cl)cc2N[C@]12C[C@H]1CCCC(=O)N3CC[C@@H](C2)[C@@H]13 | . | . | -4% | . | . | .
COc1ccc(CNC(=O)c2sc3nc4c(c(C(F)(F)F)c3c2N)CCC4)cc1OC | 4% | -4% | 1% | -5%[46.1 µM] | ? | 0%
N#Cc1c(NC(=O)CSc2ncn[nH]2)sc2c1CCCC2 | 23µM* | -7% | -12% | 4% | -2% | -5%
CCN1CCN(c2nc3ccccc3nc2C(C#N)S(=O)(=O)c2ccc(C)cc2)CC1 (stereo not given) | 16% | -2% | 1% | 2% | -17% | 22%
CC1=Nc2cc(C(=O)N3CCCC3)ccc2Sc2c(C)ccc(C)c21 | 4% | 4µM* | -1% | -1% | -5% | 3%
CCN(CC)C(=O)N1CCN(/[N+]([O-])=N/Oc2ccc([N+](=O)[O-])cc2[N+](=O)[O-])CC1 | . | . | -8% | . | . | .
COc1ccc(OC)c(Nc2c3c(nc4ccccc24)CCC3)c1 | 16µM* | -19% | ? | -8% | 2% | -8%
COC(=O)c1cc(=O)n(-c2ccccc2)c(=Nc2ccccc2)s1 | ? | 4.5µM* | ? | 4% | 2% | 13%
Cc1ccc(C#N)c(SCC(=O)Nc2nccs2)n1 | 8% | 6.3µM* | 0% | -2% | -6% | -1%
CC(C)c1ccc(NC(=O)c2cc3c([nH]c2=O)CC(C)(C)CC3=O)cc1 | . | . | 0% | . | . | .
CCCCNC(=O)[C@@H]1CC=C[C@@H]2CCN(C3CCCCC3)C(=O)[C@@H]21 | . | . | 3% | . | . | .
Cc1nc(-c2ccccc2)sc1C(=O)/C=C/c1ccc(Cl)cc1 | ? | -6% | 0% | 7% | -3% | -16%
C(=C\c1ccccc1)/C=N/Nc1nc2ccccc2[nH]1 | ? | 4µM* | ? | 1%[46.1 µM] | -16% | 3%
CN(C)CCNC(=O)C(=O)Nc1ccc2c(c1)N(S(=O)(=O)c1cccs1)CCC2 | ? | 4.5µM* | ? | 0% | ? | .
COc1ccc(OC)c(/C=C/c2cc3ccccc3cn2)c1 | . | . | 2% | . | . | .
